The source made the active and inactive calls. Rule for the calls: active = hit-call score of the fitted dose curve at least 0.9, where 1 is the maximum; inactive = score below 0.9.

This is an account of results in PubChem BioAssay (EPA / NIEHS).

The nature of experiment [1]: ATG_E_Box_CIS: Attagene CIS-FACTORIAL HepG2 Assay for human Enhancer Box (E-box) (AID 2282936). Particulars: HepG2 E-box cis-reporter transcription, actives raise or lower the signal. Put shortly: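 Endogenous transcription factor activity was sensed in human HepG2 liver cells through transfected cis-promoter reporter units. After 24 h of dosing, total RNA was reverse-transcribed and reporter cDNA resolved by capillary electrophoresis.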

A short description of experiment [2]: ATG_M_61_CIS: Attagene CIS-FACTORIAL HepG2 Assay for M61 Transcription Factor (Internal Marker) (AID 2282937). Particulars: HepG2 Attagene CIS-FACTORIAL M61 internal marker reporter; actives raise or lower the signal. Put shortly:
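HepG2 cells transiently transfected with multiplexed cis-promoter reporter units reporting endogenous transcription factor activity, measured 24 h after dosing. Reporter mRNA quantified by RT-PCR and capillary electrophoresis; bidirectional fit against DMSO baseline.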

Experiment [3] in a line: ATG_EGR_CIS: Attagene CIS-FACTORIAL HepG2 Assay for human Early Growth Response 1 (EGR1) (AID 2282938). Particulars: HepG2 Attagene CIS-FACTORIAL EGR reporter mRNA; actives raise or lower the signal. Put shortly:
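HepG2 cells transiently transfected with cis-element-driven multiplexed reporter units, dosed for 24 h. EGR1-element reporter mRNA quantified by RT-PCR, 6-FAM labelling, HpaI digestion and capillary electrophoresis; bidirectional fit versus DMSO.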

Experiment [4] is described as follows: ATG_Ets_CIS: Attagene CIS-FACTORIAL HepG2 Assay for human Erythroblast Transformation Specific (ETS) (AID 2282941). Particulars: HepG2 ETS cis-reporter transcription, actives raise or lower the signal. The method in brief:
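RT-PCR/capillary electrophoresis fluorescence read-out of reporter mRNA; HepG2 transient multi-reporter transfection; 24 h compound exposure; gain or loss of signal fitted bidirectionally relative to DMSO.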

Experiment [5] addresses Hepatocyte nuclear factor 3-beta (Homo sapiens) (UniProt Q9Y261). Briefly: ATG_FoxA2_CIS: Attagene CIS-FACTORIAL HepG2 Assay for human Forkhead box A2 (FOXA2) (AID 2282942). Particulars: HepG2 cis-reporter transcription factor activity, 24 h; actives raise or lower the signal. Put shortly:
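HepG2 transiently transfected with a multiplexed cis-promoter reporter library read endogenous FOXA2 activity. After 24 h compound exposure, reporter mRNA was quantified by RT-PCR, HpaI digestion and capillary electrophoresis. Bidirectional fit against DMSO.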

Experiment [6] is described as follows: ATG_FoxO_CIS: Attagene CIS-FACTORIAL HepG2 Assay for human Forkhead box O (FoxO) (AID 2282943). Particulars: HepG2 Attagene cis-reporter, FoxO element, mRNA; actives raise or lower the signal. The method in brief:
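Values reflect reporter mRNA induction or loss in HepG2 cells 24 h post-dosing, fitted bidirectionally with DMSO as negative control and baseline. Detection used RT-PCR and fluorescence capillary electrophoresis.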

A short description of experiment [7]: ATG_GATA_CIS: Attagene CIS-FACTORIAL HepG2 Assay for human GATA Binding Protein (AID 2282944). Particulars: HepG2 GATA cis-element reporter, Attagene multiplex mRNA; actives raise or lower the signal. Put shortly: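 After transfecting HepG2 cells with multiple cis-regulated reporter units, chemicals are dosed for 24 h; isolated RNA undergoes RT-PCR and fluorescent labeling before capillary electrophoresis, with activity expressed against DMSO.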

Experiment [8] in a line: ATG_M_19_CIS: Attagene CIS-FACTORIAL HepG2 Assay for M19 Transcription Factor (Internal Marker) (AID 2282939). Particulars: HepG2 Attagene CIS-FACTORIAL M19 internal marker reporter; actives raise or lower the signal. Put shortly: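 Signals come from fluorescence of labelled reporter-specific PCR fragments resolved by capillary electrophoresis, following 24 h treatment of HepG2 cells transfected with cis-promoter reporter units; activity was fitted in both directions relative to DMSO.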

A short description of experiment [9]: ATG_ERE_CIS: Attagene CIS-FACTORIAL HepG2 Assay for Estrogen Response Element (ERE) (AID 2282940). Particulars: HepG2 ERE cis-reporter, Attagene RNA transcript; actives raise or lower the signal. The method in brief:
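Fluorescence of capillary-separated, FAM-labelled reporter cDNA fragments indicates reporter mRNA levels in HepG2 cells exposed to chemicals for 24 h. Transient transfection with cis-regulated units; data fitted in both directions against DMSO.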

Chain of Hepatocyte nuclear factor 3-beta (Homo sapiens) (Q9Y261 whole entry, looked up): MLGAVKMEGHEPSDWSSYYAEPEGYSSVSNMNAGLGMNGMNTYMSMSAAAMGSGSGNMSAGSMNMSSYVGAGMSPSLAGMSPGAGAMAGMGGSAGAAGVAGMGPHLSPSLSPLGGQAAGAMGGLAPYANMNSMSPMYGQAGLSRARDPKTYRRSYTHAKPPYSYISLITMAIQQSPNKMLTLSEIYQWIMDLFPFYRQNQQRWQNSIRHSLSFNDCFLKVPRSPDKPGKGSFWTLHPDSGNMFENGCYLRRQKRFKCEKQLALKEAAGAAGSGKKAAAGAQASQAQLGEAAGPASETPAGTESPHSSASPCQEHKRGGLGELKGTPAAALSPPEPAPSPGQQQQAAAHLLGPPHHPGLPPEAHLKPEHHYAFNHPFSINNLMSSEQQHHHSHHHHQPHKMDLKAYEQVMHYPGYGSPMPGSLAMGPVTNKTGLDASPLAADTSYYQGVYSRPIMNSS

With `O=C(O)c1ccccc1O`, the result in experiment [1], in experiment [2], in experiment [3], in experiment [4], in [5] and in experiment [6] was inactive. Moreover, the result in [7] was inactive.
In the case of `O=C(O)c1cccc(Cl)n1`, the outcome in experiment [1], in [2], in experiment [3], in [8], in [9] and in experiment [4] was inactive. For the same compound, the outcome in experiment [5], in [6] and in experiment [7] was inactive.
For the compound `CCOC(=O)C=Cc1ccccc1`, the result in experiment [1], in [2], in [3], in [8], in experiment [5] and in experiment [6] was inactive. In experiment [7], the compound was classed as inactive.
Take `CC1=CC[C@@H](C(C)(C)O)CC1`: the compound was called inactive in experiment [2], in experiment [3], in [8], in experiment [9], in experiment [4] and in experiment [5]. For the same compound, the result in experiment [6] and in experiment [7] was inactive.
Take `C=CC(C)CCCC(C)(C)O` (stereo not drawn): the outcome in [1], in experiment [2], in [3], in [8], in [9] and in experiment [4] was inactive. Also, the outcome in experiment [5], in experiment [6] and in [7] was inactive.
Take `CCCO[Si](OCCC)(OCCC)OCCC`: the result in [1], in experiment [2], in experiment [3], in experiment [8], in [9] and in [4] was inactive. Besides, the outcome in [5], in experiment [6] and in experiment [7] was inactive.
As for `N#CCCCC(C#N)CCC#N` (stereo not drawn), the compound was called inactive in experiment [2], in experiment [3], in [8], in experiment [9], in experiment [4] and in experiment [5]. For the same compound, the result in experiment [6] and in [7] was inactive.
With `CC(=O)c1ccc2ccccc2c1`, the outcome in experiment [1], in experiment [2], in experiment [3], in experiment [8], in experiment [9] and in experiment [4] was inactive. Moreover, the call in experiment [5], in experiment [6] and in [7] was inactive.
Take `O=S(=O)(O)CCCN1CCOCC1`: the compound was classed as inactive in experiment [2], in [3], in experiment [8], in experiment [9], in experiment [6] and in [7].
As to `CCCCOCCOCCO`, the result in [1], in experiment [2], in experiment [3], in experiment [8], in experiment [9] and in experiment [4] was inactive. Moreover, in experiment [7], the result was inactive.
Take `FC(F)(F)c1ccc(Cl)c(Cl)c1`: the call in [2], in [3], in experiment [8], in experiment [9], in experiment [4] and in experiment [5] was inactive. The compound was called inactive in experiment [6] and in experiment [7].
As to `OC[C@@H](O)[C@H](O)[C@@H](O)[C@@H](O)CO`, the outcome in experiment [1], in experiment [2], in [3], in experiment [8], in experiment [4] and in experiment [7] was inactive. Further, the AC50 (in general, the midpoint of the concentration-response curve, whichever way the signal moves) in experiment [9] is 30.1 µM (active).
Consider `CC1(C)[C@H](C=C(Cl)Cl)[C@H]1C(=O)OCc1cccc(Oc2ccccc2)c1`, for which the outcome in [1], in experiment [2], in experiment [3], in [8], in experiment [9] and in [5] was inactive. Further, the result in experiment [7] was inactive.
Regarding `C[N+](C)(C)CCO`, the result in experiment [1], in experiment [2], in experiment [3], in experiment [8], in experiment [9] and in experiment [4] was inactive. Moreover, the compound was classed as inactive in [5], in [6] and in [7].
For `CC(=O)C1=C(C)[C@@H]2C[C@@]3(C1)[C@H](C)CC[C@H]3C2(C)C`, the outcome in experiment [1], in experiment [3], in experiment [5], in experiment [6] and in experiment [7] was inactive. Also, in experiment [2], the AC50 is 75.3 µM (active).
On to `CCCCOCCOCCOCCO`, for which the outcome in [1], in experiment [2], in [3], in experiment [8], in experiment [4] and in experiment [6] was inactive. In [7], the outcome was inactive.
Consider `CC(C)N(c1ccccc1)C(C)C`, for which the compound was classed as inactive in [2], in experiment [3], in [8], in experiment [4] and in experiment [6].
For the compound `CC(C)(CO)CO`, the call in [2], in experiment [3], in experiment [8], in experiment [4], in experiment [5] and in [6] was inactive. Also, the call in experiment [7] was inactive.
Consider `O=C1OCc2ccccc21`, for which the result in experiment [1], in experiment [2], in [3], in [9], in experiment [4] and in experiment [5] was inactive. In experiment [7], the compound was called inactive.
In the case of `c1coc(CNc2ncnc3nc[nH]c23)c1`, the outcome in [1], in experiment [2], in experiment [3], in experiment [8], in [9] and in [4] was inactive. The call in [5], in experiment [6] and in experiment [7] was inactive.
For the compound `CCCCCCCOC(C)=O`, the outcome in experiment [1], in [2], in experiment [3], in experiment [4], in [5] and in experiment [6] was inactive. For the same compound, the AC50 in [9] was 3.71 µM (active).
With `NC(N)=NC(N)=NCCc1ccccc1`, the result in experiment [1], in experiment [2], in experiment [3], in experiment [8], in [9] and in experiment [4] was inactive. Moreover, the outcome in experiment [6] and in [7] was inactive.
In the case of `COc1ccc(N)c(C)c1`, the outcome in experiment [1], in experiment [2], in [3], in experiment [8], in [4] and in experiment [6] was inactive. The AC50 in [9] is 25.5 µM (active).
